PubChem BioAssay (NCI)
About 79,000 compounds went through this panel and 15% of them were active in at least one assay; those are over-represented in the sample as a whole. The source made the active and inactive calls. No stated cut-off is given here; in the data, active means growth inhibition above about 70%; inactive means the rest.

Assay: NCI Yeast Anticancer Drug Screen. Data for the rad50 strain (AID 155);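 further: 0% = growth of vehicle-only cultures of the same strain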
Settings: S. cerevisiae rad50 strain growth inhibition; at 50.0 µM (retest, dose inferred, filed as 5.0); hits give high values
Summary of the method: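 Compounds were tested on a yeast strain with an engineered DNA damage repair alteration; the reported value is growth inhibition normalised to vehicle treatment.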

| SMILES | growth inhibition |
| --- | --- |
| CCN(CC)CCOC(=O)Cc1cccc2c(=O)cc(-c3cccs3)oc12 | 17% (inactive) |
| C=C1C(=O)OC2C/C(C)=C/CC/C(C)=C/CCC3(COC(C)=O)OC3CC12 (stereo not given) | 98% (active) |
| CN1C=CC(C(O)(c2ccccc2)c2ccccc2)CC1 (stereo not given) | 1% (inactive) |
| OCc1cccc2c1Oc1ccccc1S2 | 55% (inactive) |
| COC(=O)c1[nH]c(=O)c(C#N)c(C(=O)OC)c1C(=O)c1ccc(Cl)c(Cl)c1 | 90% (active) |

Same assay, conditions: S. cerevisiae rad50 strain growth inhibition; at 50.0 µM; hits give high values

| SMILES | growth inhibition |
| --- | --- |
| N#Cc1c(SCc2ccc(Cl)cc2)nsc1Nc1ccc(Cl)cc1 | 86.2% (active) |
| CC(CO)(Nc1ccc([N+](=O)[O-])cc1[N+](=O)[O-])C(=O)O (stereo not given) | 97.1% (active) |
| O=[N+]([O-])/C(C(Cl)=C(Cl)Cl)=C(/Nc1ccccc1)Sc1ccccc1 | 17.1% (inactive) |
| CC(SCc1ccccc1)C(=O)O (stereo not given) | -9.25% (inactive) |
| O=C1C2(Cl)C(Cl)=C(Cl)C1(Cl)C1(Cl)C(Cl)=C(Cl)C(=O)C21Cl (stereo not given) | 98.2% (active) |
| O=C(CNC(=O)c1ccccc1)Oc1c(Cl)c(Cl)c(Cl)c(Cl)c1Cl | 75% (active) |
| CN(C)c1nc(NNS(=O)(=O)c2ccc(N)cc2)nc(N(C)C)n1 | -27.1% (inactive) |
| CC1(C(Cl)(Cl)Cl)C=CC(O)(C#CC2(O)C=CC(C)(C(Cl)(Cl)Cl)C=C2)C=C1 (stereo not given) | 94.5% (active) |
| COCCN1C(=O)C2c3[nH]c4ccccc4c3C3CCC(C(C)(C)C)CC3C2C1=O (stereo not given) | 93.8% (active) |
| Cc1nc(N)sc1N=Nc1cccc(Cl)c1Cl | 71.5% (active) |
| ClC1=C(Cl)C2c3ccccc3C1c1ccccc12 | 93.6% (active) |
| C=C/C=C/CC=C | 34.2% (inactive) |
| C/C(=N\NC(=S)NCc1ccccc1)c1nccnc1C | 90.9% (active) |
| COC(=O)c1cc(OC)c(OC)c(OC)c1 | 4.25% (inactive) |
| Nc1nc2c(ccc3ccccc32)s1 | 66% (inactive) |
| N=C(N)c1ccc(N=Nc2cc(/C=C/c3ccccc3)ccc2O)cc1 | 97.7% (active) |
| O=C1NC(=O)N(c2ccc([N+](=O)[O-])cc2)C1=O | -0.3% (inactive) |
| O=C(Nc1cc(Cl)cc(Cl)c1)OCCCl | 90.8% (active) |
| Cc1[nH]nc(-c2ccon2)c1N=O | 68.7% (inactive) |
| O=C(O)CCC(=O)c1ccc(C2CCCC2)c2ccccc12 | 69.8% (inactive) |

| SMILES | growth inhibition |
| --- | --- |
| CC12CC(Br)(Br)C(=O)C3C1CCCC32 | 48.9% (inactive) |
| O=[N+]([O-])c1ccc(NSc2ccccc2)cc1 | 89.2% (active) |
| CCC1CCC(CC)C1=O (stereo not given) | 94.2% (active) |
| Cc1cc(C(C)(CC(C)C)c2ccc(O)c(C)c2)ccc1O | 91.1% (active) |
| N#CC1C(=O)SC2c3ccccc3C(=O)c3ccccc3C12 (stereo not given) | 63.8% (inactive) |
| COc1ccc(C2C3=C(CCCC3=O)Oc3cc4c(cc32)OCO4)cc1 (stereo not given) | 98% (active) |
| CCC(c1cccc(O)c1)C(CC)c1cccc(O)c1 (stereo not given) | 57.2% (inactive) |
| CCCCCCCCCCCC1C(C#N)C(=O)NC(=O)C1C#N (stereo not given) | 49.3% (inactive) |
| O=C(NNC(=O)c1cccc(C(=O)NNC(=O)c2ccc(Cl)c(Cl)c2)n1)c1ccc(Cl)c(Cl)c1 | 44.5% (inactive) |
| CCOC(=O)CCC(NC(=O)c1ccc(NC(OC)c2nc3cc(C(F)(F)F)ccc3nc2-c2ccccc2)cc1)C(=O)OCC (stereo not given) | 92.8% (active) |
| CCOC(=O)c1c(C)[nH]c(CO)c1C | 28.1% (inactive) |
| S=C(NC(=S)Nc1ccc(Cl)cc1)Nc1ccc(Cl)cc1 | 68% (inactive) |
| O=S(=O)(c1ccc(OCC(O)COc2ccc(S(=O)(=O)c3ccc(OCC4CO4)cc3)cc2)cc1)c1ccc(OCC2CO2)cc1 (stereo not given) | 21.6% (inactive) |
| C=C(C)C(=O)OC1CC2=CC(CC3(C)OC3C3OC(=O)C(=C)C13)OC2=O (stereo not given) | 88.8% (active) |
| c1ccc2c(c1)C[n+]1ccc3ccccc3c1-c1c3ccccc3cc[n+]1C2 | 64.2% (inactive) |
| CCN(CC)CCOC(=O)Cc1cccc2c(=O)cc(-c3cccs3)oc12 | 18.7% (inactive) |
| C=C1C(=O)OC2C/C(C)=C/CC/C(C)=C/CCC3(COC(C)=O)OC3CC12 (stereo not given) | 92.7% (active) |
| CN1C=CC(C(O)(c2ccccc2)c2ccccc2)CC1 (stereo not given) | 1.25% (inactive) |
| OCc1cccc2c1Oc1ccccc1S2 | 52.4% (inactive) |
| COC(=O)c1[nH]c(=O)c(C#N)c(C(=O)OC)c1C(=O)c1ccc(Cl)c(Cl)c1 | 97% (active) |
